Screens as filed in PubChem BioAssay.
TDP1 cell CPT – DT40-hTDP1 cell growth loss with CPT; chicken DT40 Tdp1-/-;hTDP1 cells + 20 nM CPT, ATP luminescence, 48 h; hit rate 12% among 420,000; Potency, µM (doses to about 46.2 µM), most hits filed as inhibitors; note: nearly all actives have a fitted effect of over 55% in size
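Chicken DT40 Tdp1-/- cells complemented with human TDP1, 400 cells/well, exposed to compounds plus 20 nM camptothecin for at least 48 h at 37 C; viability read as ATP content by CellTiter-Glo luminescence.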
HT1080 IDH1KD tx – kills HT-1080 cells with IDH1 knockdown; HT-1080 IDH1 knockdown viability, ATP luminescence, 48 h; Potency, µM (series often up to 46.1 µM), usual class: cytotoxic; hit rate 2% among 360,000
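CellTiter-Glo luminescence after 48 h compound exposure at 37 degrees C of IDH1-knockdown HT-1080 cells in 5% FBS RPMI. %Activity scaled between DMSO wells and cell-free media wells, with curves fitted and assigned curve classes.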
IL-1B inflam inh – inflammasome signaling inhibition, IL-1 beta readout; AID 743279; hit rate 4.7% among 360,000; THP-1 LPS/ATP IL-1B secretion, AlphaLISA, 16 h; hits give low values; activity change, % at 57.5 µM; in the data active = activity change below about -50%; inconclusive = mostly about -30% to -49%
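Secreted IL-1B measured by AlphaLISA bead assay after 16 h compound exposure of THP-1 cells; compounds (final up to 57.5 uM) added 1 h before LPS (250 ng/mL) and ATP (1.25 mM) stimulation; lower signal means less secretion.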
HT1080-NT tox – kills 2HG-producing HT-1080-NT fibrosarcoma cells; hit rate 1.6% among 360,000; Potency, µM (top dose mostly 46.1 µM), actives largely listed as cytotoxic; HT-1080-NT fibrosarcoma viability, CellTiter-Glo ATP luminescence, 48 h;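 note: NT is the 2HG producing partner of a matched IDH1 knockdown line; nearly all actives have a fitted effect of over 55% in size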
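Viability of the 2HG-overproducing fibrosarcoma line after 48 hours of compound exposure at 37 degrees C was determined by luminescence with CellTiter-Glo, and concentration-effect curves were then fitted and categorized.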
ELG1 repair inh – blocks ELG1-dependent DNA repair in HEK293T cells; HEK293T ELG1-luciferase reporter, luminescence, 16 h; DNA damage induced by 5-fluorouridine; Potency, µM (doses to about 46.1 µM), usual class: inhibitors; hit rate 2.3% among 330,000; note: nearly all actives have a fitted effect of over 55% in size
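5-Fluorouridine DNA damage + compound/DMSO, 2,000 cells/well, 16 h, 37 °C/5% CO2. ONE-Glo, 30 min RT, luminescence. Readout = decrease in reporter signal.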
TDP1 cell noCPT – qHTS for Inhibitors of human tyrosyl-DNA phosphodiesterase 1 (TDP1): qHTS in cells in absence of CPT; DT40 Tdp1-/- hTDP1 cells, no CPT, ATP luminescence, 48 h; Potency, µM (top dose mostly 46.2 µM), usual class: inhibitors; hit rate 15% among 420,000; AID 686978, 2013; note: nearly all actives have a fitted effect of over 55% in size
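Chicken DT40 Tdp1-/- cells complemented with human TDP1, screened without camptothecin (DMSO vehicle only), 400 cells/well. Compounds pin-transferred, cells incubated at 37 °C for at least 48 hr. Growth read as ATP-dependent luminescence (CellTiter-Glo, 30 min at RT).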
Each line names hits and unclear results; the compound was inactive in the other large screens; ! = a repeat was not active. Rows were chosen to be rich in hits. Some 19% of all compounds tested hit in one or more screens of this group. Unless noted, calls come from the whole dose curve; as a rule, active = well fitted curve in the direction sought with a large enough effect; inconclusive = small, poorly fitted or top-dose-only effect, or another doubt; inactive = no such curve, though single readings can be large; an effect the other way counts as inactive or inconclusive.

Cc1ccc(C(O)(c2ccc(C)c(C)c2)C2CN3CCC2CC3)cc1C (centres undefined)	TDP1 cell CPT 3.7µM, HT1080 IDH1KD tx inconclusive, IL-1B inflam inh -86, HT1080-NT tox inconclusive, TDP1 cell noCPT 2.3µM
Cc1cccc(CCNCc2cc3cccc(C)c3[nH]c2=O)c1	TDP1 cell CPT 8.2µM, HT1080 IDH1KD tx inconclusive, TDP1 cell noCPT 13µM
COc1ccc(-c2ccc(OC)c(OC)c2OC)cc1	TDP1 cell CPT 15µM, HT1080 IDH1KD tx inconclusive, HT1080-NT tox inconclusive, TDP1 cell noCPT 5.2µM (no result: ELG1 repair inh)
O=C1CN=C(c2ccc(Cl)cc2)c2oc3ccccc3c2N1	none
Cc1cc(N2CCOCC2)nc2ccc(NC(=O)CCC(=O)N3CCC4(CC3)OCCO4)cc12	ELG1 repair inh inconclusive
COC(=O)C1=C(c2c(C)noc2C)C[C@@H]2CC[C@H]1N2C(=O)NCCOc1ccc(OC)cc1	none
COc1cccc(OCCNC(=O)c2cc([N+](=O)[O-])cc([N+](=O)[O-])c2)c1	ELG1 repair inh inconclusive
CC/C=C/CC(=O)N[C@@H](c1ccccc1)[C@@H](O)C(=O)O[C@H]1C[C@@]2(O)[C@@H](OC(=O)c3ccccc3)C3[C@](C)(C(=O)[C@H](OC(C)=O)C(=C1C)C2(C)C)[C@@H](O)C[C@H]1OC[C@@]31OC(C)=O (some centres undefined)	TDP1 cell CPT 0.021µM, HT1080 IDH1KD tx 0.0052µM, HT1080-NT tox 0.041µM, ELG1 repair inh inconclusive, TDP1 cell noCPT 0.18µM
COc1ccc2ccc(O)c(CN3CC=C(c4ccccc4)CC3)c2c1	TDP1 cell CPT inconclusive, TDP1 cell noCPT 18µM
N#Cc1ccccc1OCC(=O)N1CCN(CC(=O)Nc2ccc(F)cc2)CC1	none
CC(=O)[C@H]1[C@H](C#N)C[C@H]2[C@@H]3CC=C4C[C@@H](O)CC[C@]4(C)[C@H]3CC[C@@]21C	TDP1 cell CPT inconclusive, TDP1 cell noCPT 13µM!
Cn1cccc1/C=C1\C(=O)NC(=O)N(Cc2ccccc2)C1=O	TDP1 cell CPT 5.8µM, HT1080 IDH1KD tx inconclusive, HT1080-NT tox inconclusive, ELG1 repair inh inconclusive, TDP1 cell noCPT 2.06µM
C[C@]12CC[C@H]3[C@@H](CCC4=CC(=O)CC[C@@]43C)[C@@H]1CC[C@@H]2C(=O)CO	TDP1 cell CPT inconclusive, HT1080-NT tox inconclusive, TDP1 cell noCPT 10µM
Cn1cccc1/C=C1/C(=O)NC(=S)N(Cc2ccc(F)cc2)C1=O	TDP1 cell CPT 3.66µM, IL-1B inflam inh inconclusive, TDP1 cell noCPT 2.59µM
Cc1cc(N2CCCCC2)nc2ccc(NC(=O)CCC(=O)N3CCN(c4cccc(Cl)c4)CC3)cc12	TDP1 cell CPT 6.5µM, TDP1 cell noCPT 3.7µM (no result: HT1080 IDH1KD tx, IL-1B inflam inh, HT1080-NT tox, ELG1 repair inh)
Cc1ccc2cc(CNCCc3ccccc3C)c(=O)[nH]c2c1	TDP1 cell CPT inconclusive, IL-1B inflam inh -79, TDP1 cell noCPT 18µM
COc1ccc(C(=O)OC2CC[C@@]3(C)C4CCC5[C@]6(O)CC(O)[C@@]7(O)C(CN8CC(C)CCC8[C@@]7(C)O)[C@]6(O)C[C@@]53O[C@]24O)cc1OC (some centres undefined)	none
C=CCN1C(=O)NC(=O)/C(=C/c2cccn2C)C1=O	TDP1 cell CPT inconclusive, ELG1 repair inh inconclusive, TDP1 cell noCPT inconclusive
Cc1ccccc1C(O)(Cc1ccccc1)C1CN2CCC1CC2 (centres undefined)	TDP1 cell CPT 18µM, HT1080 IDH1KD tx inconclusive, IL-1B inflam inh inconclusive, HT1080-NT tox inconclusive, ELG1 repair inh inconclusive, TDP1 cell noCPT 18µM
COc1cccc(NC(=O)CN2CC(c3ccccc3)CC2=O)c1 (centres undefined)	none
Cc1cccc(CCNCc2cc3cc(C)cc(C)c3[nH]c2=O)c1	TDP1 cell CPT inconclusive
CO[C@H]1CC=C2CCN3CCC4=C(CC(=O)OC4)[C@]23C1	none
O=C1NCCOC(=O)[C@H](Cc2ccc(F)cc2)CC/C=C/C[C@H]1CC(=O)N(CCO)Cc1ccccc1	TDP1 cell CPT inconclusive, ELG1 repair inh inconclusive, TDP1 cell noCPT inconclusive
COc1cccc(/C=C2\N=C(c3cncc(Br)c3)OC2=O)c1	TDP1 cell CPT inconclusive, ELG1 repair inh inconclusive, TDP1 cell noCPT 23µM
C[C@]12CCC3C(CC[C@@H]4C[C@@H](O)CC[C@]34C)C1CC[C@@H]2O (some centres undefined)	TDP1 cell noCPT inconclusive (no result: ELG1 repair inh)
CCOc1ccc(/C=C2/C(=O)NC(=O)N(CCc3ccc(F)cc3)C2=O)cc1	none
N#CCCN(C(=O)COC(=O)c1ccc2c(c1)NC(=O)CS2)c1ccc2c(c1)OCCO2	ELG1 repair inh inconclusive, TDP1 cell noCPT inconclusive
O=C(c1c[nH]c2ccc(S(=O)(=O)N3CCC4(CC3)OCCO4)cc2c1=O)N1CCC2(CC1)OCCO2	none
C#C[C@]1(O)CCC2C3C(=O)C=C4C(Cl)=CCC[C@]4(C)C3CC[C@@]21C (some centres undefined)	TDP1 cell CPT 16.4µM, HT1080 IDH1KD tx 32.6µM, IL-1B inflam inh -90.3, HT1080-NT tox 10.3µM, TDP1 cell noCPT 10.3µM (no result: ELG1 repair inh)
CC(=O)N1N=C(c2c(O)n(C)c(=O)n(C)c2=O)CC1c1ccccc1 (centres undefined)	TDP1 cell CPT inconclusive, HT1080 IDH1KD tx inconclusive, ELG1 repair inh inconclusive, TDP1 cell noCPT 15µM
COc1cccc(NC(=O)CSC2=Nc3ccccc3C3=NC(CCC(=O)NCCc4ccccc4)C(=O)N23)c1 (centres undefined)	TDP1 cell CPT 21µM, TDP1 cell noCPT 21µM (no result: HT1080 IDH1KD tx, IL-1B inflam inh, HT1080-NT tox, ELG1 repair inh)
Cn1cccc1/C=C1/C(=O)NC(=O)N(Cc2ccc(F)cc2)C1=O	TDP1 cell CPT 11.6µM, HT1080-NT tox inconclusive, TDP1 cell noCPT 9.2µM
CCOC(=O)c1c(C)n(Cc2ccc(F)cc2)c2ccc(O)cc12	TDP1 cell CPT inconclusive, TDP1 cell noCPT inconclusive
Cn1cccc1/C=C1/C(=O)NC(=O)N(Cc2ccccc2)C1=O	TDP1 cell CPT 4.61µM, HT1080 IDH1KD tx inconclusive, TDP1 cell noCPT 2.31µM
CC(=O)OC1CC2(O)C3CCC4CC(O)CCC4(C)C3CCC2(C)C1C1=CC(=O)OC1 (centres undefined)	TDP1 cell CPT inconclusive, HT1080 IDH1KD tx 0.517µM, IL-1B inflam inh -79.5, HT1080-NT tox 1.3µM, TDP1 cell noCPT 8.2µM (no result: ELG1 repair inh)
CCC(=O)c1ccc(OCC(=O)N2CCN(CC(=O)Nc3ccccc3C(F)(F)F)CC2)cc1	TDP1 cell CPT inconclusive, ELG1 repair inh 16µM, TDP1 cell noCPT 15µM
C#C[C@]1(O)CC[C@H]2[C@@H]3CCC4=CC(=O)CCC4=C3C=C[C@@]21CC	TDP1 cell CPT 13µM, TDP1 cell noCPT 9.4µM (no result: HT1080 IDH1KD tx, IL-1B inflam inh, HT1080-NT tox, ELG1 repair inh)
